The nature of assay [1]: UWB1.289-WTBRCA1 Cancer Cell Toxicity qHTS against the NCATS CANVASS Library (AID 1347354). The settings on record: UWB1.289-WTBRCA1 viability, CellTiter-Glo luminescence, 72 h; at 76 µM (top of the series) unless noted. In a few lines:
(§1)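 Luminescent ATP read-out (CellTiter-Glo, 15min at room temperature) measures survival after cells face an 11-point compound series for 72 hours at 37 degrees C/5% CO2.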

The nature of assay [2]: HEK-293 Cancer Cell Toxicity qHTS against the NCATS CANVASS Library (AID 1347355). Further: nearly all actives have a fitted effect of over 65% in size. The settings on record: outcome: dose series up to 91.4 µM. In a few lines: as §1
For orientation: Quantitative high-throughput screening tests each substance at several concentrations.

A short description of assay [3]: HPAF-II 24hr Apoptosis Induction qHTS against the NCATS CANVASS Library (AID 1347356). In a few lines: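 Luminescent caspase-3/7 signal (DEVD substrate, Caspase-Glo) served as read-out, taken 15 min after reagent addition to HPAF-II cells exposed 24 h to compounds.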
Assay [4] is described as follows: HEK293 18hr Apoptosis Induction qHTS against the NCATS CANVASS Library (AID 1347357). A digest of the protocol:
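Luminescent caspase-3/7 signal is measured in HEK293 cells exposed for 18 hours to an 11-point concentration series; doxorubicin serves as the plate control.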

The nature of assay [5]: HPAF-II 12hr Apoptosis Induction qHTS against the NCATS CANVASS Library (AID 1347358). A digest of the protocol:
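500 HPAF-II cells/well; cmpds 11-pt; 12 hr, 37 degrees C/5% CO2; Caspase-Glo 3/7 added, 15 min RT dark; luminescence read. Doxorubicin titration as control.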

The nature of assay [6]: HEK293 24hr Apoptosis Induction qHTS against the NCATS CANVASS Library (AID 1347359). A digest of the protocol:
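HEK293 cells, 500 per well, exposed to an 11-point compound series for 24 hours at 37 degrees C. Caspase 3/7 activity read by Caspase-Glo luminescence (DEVD substrate) after 15 min at room temperature.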

Assay [7] is described as follows: HPAF-II 18hr Apoptosis Induction qHTS against the NCATS CANVASS Library (AID 1347360). A digest of the protocol:
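Apoptosis was scored as caspase-3/7 activity in HPAF-II pancreatic cancer cells treated 18 hours with an 11-point concentration series.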

Assay [8] is described as follows: HEK293 12hr Apoptosis Induction qHTS against the NCATS CANVASS Library (AID 1347361). In a few lines: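 Apoptosis in HEK293 was scored as caspase-3/7 luminescence following 12 h treatment with a compound concentration series in qHTS format.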
Assay [9] deals with NAD(P)H diaphorase (Clostridium kluyveri). The assay can be described thus: Diaphorse counterscreen qHTS: Assay Interference Panel against the NCATS CANVASS Library (AID 1347362). In a few lines: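 Clostridium kluyveri diaphorase in PBS + 0.01% Tween-20 preincubated 15 min with compounds. Resazurin and NADH then added for 5 min at room temperature in the dark; resorufin fluorescence read (ex 525, em 598).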
A general note: A counterscreen serves to expose hits that act by an unwanted route or on another target.

For assay [10], the target named is Luciferin 4-monooxygenase (Photinus pyralis) (UniProt P08659). The assay can be described thus: Firefly luciferase counterscreen qHTS: Assay Interference Panel against the NCATS CANVASS Library (AID 1347363). In a few lines:
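Purified P. pyralis luciferase (0.04 ug/mL, 4x reagent) added to Tris-acetate buffer with 0.013 mM D-luciferin, 0.013 mM ATP and 13.3 mM Mg-acetate; compounds preincubated 15 min, then luminescence read after 5 min, RT.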

Assay [11] can be described thus: KB-8-5-11 Cancer Cell Toxicity qHTS against the NCATS CANVASS Library (AID 1347364). Further: nearly all actives have a fitted effect of over 75% in size. The settings on record: outcome: dose series up to 91.4 µM. A digest of the protocol:
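Plate 500 KB-8-5-11 cells per well in DMEM + 10% FBS, add compounds by pin transfer, incubate 72 hr at 37C. Add CellTiter-Glo, wait 10 minutes at room temperature, read luminescence.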

Assay [12] can be described thus: SDT Cancer Cell Toxicity qHTS against the NCATS CANVASS Library (AID 1347365). Further: nearly all actives have a fitted effect of over 60% in size. Further: potency means the concentration at half of the fitted maximal effect. A digest of the protocol: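 qHTS, SDT dog glioma line, 500 cells/well; cpds 11 pts; 72 hr, 37C, 5% CO2; CellTiterGlo ATP luminescence.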
A short description of assay [13]: KB-3-1 Cancer Cell Toxicity qHTS against the NCATS CANVASS Library (AID 1347366). Further: nearly all actives have a fitted effect of over 75% in size. The settings on record: outcome: dose series up to 46.1 µM. In a few lines: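 Seed KB-3-1 cells at 500/well in DMEM with 10% FBS, add compounds, incubate 72 hr at 37C and 5% CO2, then add CellTiter-Glo and read luminescence after 10 minutes.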
A short description of assay [14]: qHTS for ATAD5 Agonist screened against the NCATS CANVASS Library (AID 1347367).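 Further: luciferase reporter driven by ATAD5 which rises upon DNA damage.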 In a few lines: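 Step one plated reporter cells and let them acclimate 5hr. Step two pinned compounds with MMS as positive and 0.46% DMSO as negative control. After 16hr incubation, fluorescence viability then luminescence were read.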
A short description of assay [15]: G06 Cancer Cell Toxicity qHTS against the NCATS CANVASS Library (AID 1347368). Further: nearly all actives have a fitted effect of over 60% in size. A digest of the protocol:
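Dog G06 glioma line, 500 cells/well; cpds pin-transferred, 11-pt; 72 hr, 37C/5% CO2; CellTiterGlo luminescence (ATP) endpoint.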

Assay [16] in a line: MCF7 Cancer Cell Toxicity qHTS against the NCATS CANVASS Library (AID 1347369). The following applies: outcome: dose series up to 91.3 µM. In a few lines:
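Cytotoxicity is measured by ATP content: MCF7 cells at 500 per well receive an 11-point compound series and, after 72 hr at 37C, are lysed with CellTiterGlo for luminescence.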

A short description of assay [17]: qHTS for ATAD5 Antagonist screened against the NCATS CANVASS Library (AID 1347370).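 Further: HEK293T cells carrying an ATAD5 luciferase reporter co-treated with 10 µM 5-fluorouridine; nearly all actives have a fitted effect of over 65% in size.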 A digest of the protocol:
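HEK293T cells with stably integrated ATAD5-luciferase reporter, 2000/well, 5 h attachment; compounds plus 10 µM 5-fluorouridine, 16 h at 37 °C. Luciferase luminescence read, with CellTiter-Fluor viability read first.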

Assay [18] can be described thus: J3T Cancer Cell Toxicity qHTS against the NCATS CANVASS Library (AID 1347371). The settings on record: outcome: dose series up to 91.4 µM. A digest of the protocol:
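Cells plated at 500 per well, compounds pin-transferred, plates incubated 72 hr at 37C, then CellTiterGlo added and luminescence read to measure ATP content.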

The target of assay [19] is Nuclear receptor subfamily 1 group I member 3 (Homo sapiens) (UniProt Q14994). Put plainly: qHTS for Constitutive Androstane Receptor (CAR) Antagonist screened against the NCATS CANVASS Library (AID 1347372).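 Further: cells stimulated with 50 nM CITCO agonist so inhibition reflects antagonism.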 In a few lines:
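HepG2 cells stably carrying hCAR and CYP2B6-2.2kb luciferase reporter, 2500 cells/well, compound with 50 nM CITCO agonist for 24hr at 37C. ONE-Glo luminescence measured CAR activity; CellTiter-Fluor read viability.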

Assay [20] has the same target. The assay can be described thus: qHTS for Constitutive Androstane Receptor (CAR) Agonist screened against the NCATS CANVASS Library (AID 1347373).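 Further: every well also contained 1.5 µM PK11195 alongside the test compound.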 A digest of the protocol: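 HepG2-hCAR-CYP2B6 cells, 2500/well, attached 4hr; cpd + PK11195 1.5uM final; 24hr 37C 5% CO2. CellTiter-Fluor viability read, then ONE-Glo luminescence for CAR activation.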

Molecules are shown by their SMILES. Records with an inconclusive call do not appear. Calls of active or inactive are those of the source. The call rests on the fitted dose curve; in most records, active means well fitted curve in the direction sought with a large enough effect; inconclusive means small, poorly fitted or top-dose-only effect, or another doubt; inactive means no such curve, though single readings can be large; an effect the other way counts as inactive or inconclusive.

Chain of Nuclear receptor subfamily 1 group I member 3 (Homo sapiens) (Q14994 whole entry, looked up): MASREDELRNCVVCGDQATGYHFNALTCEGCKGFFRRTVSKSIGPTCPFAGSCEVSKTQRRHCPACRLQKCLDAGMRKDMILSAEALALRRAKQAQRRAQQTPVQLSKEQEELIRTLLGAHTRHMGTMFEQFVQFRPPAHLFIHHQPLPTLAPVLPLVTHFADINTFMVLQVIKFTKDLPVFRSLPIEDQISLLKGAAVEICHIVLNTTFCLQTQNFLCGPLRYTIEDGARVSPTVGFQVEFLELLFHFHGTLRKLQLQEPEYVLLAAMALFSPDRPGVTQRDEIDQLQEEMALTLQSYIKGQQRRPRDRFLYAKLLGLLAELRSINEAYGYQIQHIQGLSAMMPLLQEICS
Chain of Luciferin 4-monooxygenase (Photinus pyralis) (P08659 whole entry, looked up): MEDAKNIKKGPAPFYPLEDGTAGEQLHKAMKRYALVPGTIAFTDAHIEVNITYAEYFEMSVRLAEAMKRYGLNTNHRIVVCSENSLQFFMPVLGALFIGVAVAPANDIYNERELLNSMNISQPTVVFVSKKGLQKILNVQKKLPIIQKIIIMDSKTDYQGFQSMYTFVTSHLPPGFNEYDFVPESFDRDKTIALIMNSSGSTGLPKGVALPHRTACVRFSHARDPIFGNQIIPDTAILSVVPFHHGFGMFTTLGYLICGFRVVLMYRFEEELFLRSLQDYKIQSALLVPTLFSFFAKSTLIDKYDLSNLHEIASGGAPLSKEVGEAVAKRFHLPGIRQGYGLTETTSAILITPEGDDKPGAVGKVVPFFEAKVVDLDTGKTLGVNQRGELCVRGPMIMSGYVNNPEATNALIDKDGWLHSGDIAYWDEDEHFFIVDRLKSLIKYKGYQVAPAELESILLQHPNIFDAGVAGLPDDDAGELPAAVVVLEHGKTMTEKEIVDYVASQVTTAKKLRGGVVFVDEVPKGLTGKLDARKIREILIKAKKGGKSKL

Regarding `O=C(O)Cc1c[nH]c2ccc(O)cc12`, the outcome in [1], in [2], in assay [3], in [4], in [5] and in assay [6] was inactive. In addition, the call in [7], in assay [8], in assay [9], in [10], in [11] and in assay [13] was inactive. Besides, the result in assay [14], in assay [15], in assay [16], in assay [17], in [18] and in [19] was inactive. The molecule was classed as inactive in [20]. Further, in assay [12], the Potency result was “inactive”.

`CC(=O)NCCc1c[nH]c2ccc(O)cc12`: the outcome in assay [1] is “inactive [at 38.3 µM]”. Besides, the result in assay [2], in assay [3], in [4], in assay [5], in [6] and in assay [7] was inactive. The molecule was classed as inactive in [8], in [10], in assay [11], in assay [13], in [14] and in [16]. Besides, the outcome in assay [17], in assay [18], in assay [19] and in [20] was inactive. In addition, the Potency in [12] was 1480 nM (active).

The values are drawn from PubChem BioAssay (NCATS).
